Bioassay records from PubChem BioAssay.
Peg3 promoter – inhibitors of Peg3 promoter. HeLa PEG-Prom luciferase reporter, luminescence, overnight. inhibition, % at 20 µM. 360,000 compounds, 1.7% hits. AID 588405;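 active = inhibition of at least 50% at 20 µM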
TWEAK Fn14 block – TWEAK-Fn14 signaling inhibition. TWEAK-stimulated Fn14 reporter cells, luciferase luminescence, 8 h. inhibition, % at 10 µM. 360,000 compounds, 2% hits; in the data active = inhibition above about 50%
HIF-2a inh – inhibitors of HIF-2a; 786-0 RCC cells HIF-2a reporter, luciferase luminescence, overnight; inhibition, % at 18.8 µM; 360,000 compounds, 0.72% hits; AID 624352;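 active = inhibition of the luminescence signal of 40% or more relative to plate controls, in a single-dose primary screen at 18.75 µM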
TRPM1 prom inh – MITF TRPM1 promoter inhibition in SK-MEL-5 cells. SK-MEL-5 TRPM1 promoter luciferase, 24 h. inhibition, % at 12.5 µM. 330,000 compounds, 0.83% hits;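 active = mean inhibition across replicates of 60% or more, whatever share of single replicates reaches that level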
TROY NFkB inh – TROY signaling inhibition. Q293 LMP1-TROYcd NF-kB luciferase reporter, 4 h. inhibition, % at 10 µM. 360,000 compounds, 0.98% hits. AID 1347056;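 active = compounds whose plate-normalised and pattern-corrected inhibition of the luciferase reporter signal at the single screening dose is 50% or more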
LMP1 NFkB inh – Epstein-Barr LMP1 NF-kappaB reporter inhibition | LMP1-induced NF-kappaB luciferase reporter cells, luminescence | inhibition, % at 12.5 µM | 350,000 compounds, 0.69% hits | AID 504558; in the data active = inhibition above about 41%;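 also: 0% = neutral control wells and 100% = reference inhibitor control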
Numbers without * were called inactive; / = not tested or not shown; ! = not active in a repeat. A selection: hits, their analogues and other compounds. The true share with any hit is near 4%.

SMILES	Peg3 promoter	TWEAK Fn14 block	HIF-2a inh	TRPM1 prom inh	TROY NFkB inh	LMP1 NFkB inh
Cc1cnc(C(=O)OCC(=O)Nc2cc(Cl)ccc2C#N)cn1	-0.8	5.2	9.9	15.7	2.0	-6.8
Cc1ccccc1-c1nc(CN2CCC(C(=O)NCCCN3CC(C)CC(C)C3)CC2)c(C)o1 (stereo not given)	12.3	-31.5	16.1	-4.2	-0.2	-23.9
COc1ccc(C(c2c(NC(=O)c3ccco3)sc(C)c2C)N2CCOCC2)cc1 (stereo not given)	29.3	82.6*	9.0	7.9	51.5*	17.3
Cc1ccc(-c2nnc(-c3ccccc3Br)o2)cc1	-210.7	56.6*	-119.6	-15.3	7.4	-10.7
COc1ccc(NC(=O)C2(C)Cc3c(-c4cccc(NC(C)=O)c4)ccnc3O2)cn1 (stereo not given)	-2.8	20.0	25.9	/	0.6	/
CS(=O)(=O)c1ccc(Nc2nc(C(N)Cc3ccc(C(F)(F)F)cc3)cs2)cc1 (stereo not given)	26.9	9.2	7.5	/	11.0	/
O=C(Nc1ccccc1)c1cc(C2CCCN(C(=O)CCc3ccccc3)C2)on1 (stereo not given)	-298.6	3.1	-295.2	/	11.7	/
COc1ccc(C(=O)CSc2nc3ccccc3n2CC(=O)c2ccccc2)cc1	18.1	18.2	-8.9	-6.6	3.0	-0.5
Cc1ccc(S(=O)(=O)N2CCCCC2)cc1NC(=O)CSc1ncccn1	7.6	-15.4	17.3	-3.6	-10.0	3.8
COc1cc(CNC(=O)Nc2nc(C(N)c3ccccc3)cs2)cc(OC)c1OC (stereo not given)	-1.3	1.9	7.2	/	-1.1	/
CCS(=O)(=O)N1CCC(C(=O)Nc2ccc(C(C)=O)cc2)CC1	3.8	3.9	6.3	9.2	-0.7	-1.3
CCOC(=O)N1CCC(NC(=O)CS(=O)Cc2nc(-c3ccc(Cl)cc3)oc2C)CC1 (stereo not given)	1.6	1.9	13.1	24.4	12.6	9.9
COc1ccc2nc(C)cc(NCc3ccc(F)cc3)c2c1	13.2	-13.6	20.7	-15.5	1.0	-6.4
O=C(O)c1ccc(NC2=C/C(=N/S(=O)(=O)c3ccccc3)c3ccccc3C2=O)cc1	10.3	96.7*	44.2*	62.7*	50.4*	-11.7
Cc1ccc(C(CNS(=O)(=O)c2ccc(Br)cc2)N2CCN(C)CC2)cc1 (stereo not given)	1.4	11.4	18.7	79.5*	-20.7	-4.2
COc1ccc(CCCc2nnc(SCc3nc4ccccc4c(=O)[nH]3)n2C)c(C)c1	1.9	-15.2	13.0	-0.6	0.0	-1.7
COc1ccc(OC)c(CC(=O)Nc2ccc3c(c2)CCC3)c1	10.7	-0.6	-14.2	1.9	8.4	-6.3
COc1ccc(N2CCCn3c2nc2c3c(=O)n(CCN3CCOCC3)c(=O)n2C)cc1	-28.0	11.8	2.6	5.1	26.1	4.4
O=C(Nc1ncc(Cc2cccc([N+](=O)[O-])c2)s1)c1ccco1	-193.1	-24.6	-73.3	-47.2	-36.3	-16.7
O=C(Nc1nc(-c2cccc3ccccc23)cs1)c1ccc2c(c1)S(=O)(=O)c1ccccc1C2=O	-97.3	-49.1	-186.2	62.7*	-20.3	-69.1
CCc1n[nH]c(=S)n1/N=C/c1cc(OC)cc([N+](=O)[O-])c1O	0.0	11.8	-0.5	8.2	16.0	1.1
COc1cccc(NC(=O)C2CCCN2C(=O)Nc2cccc(F)c2)c1 (stereo not given)	67.5*	16.2	12.2	10.8	-18.7	5.1
CCOC(=O)C1CCN(c2cc3c(cc2NC(=O)c2ccccc2Cl)n(C)c(=O)n3C)CC1	31.1	6.5	-5.0	7.6	-3.2	-4.8
CN(Cc1ccccc1)C(=O)N[C@@H](Cc1ccccc1)C(=O)O	5.4	81.1*	5.7	-4.5	/	-4.4
COC1=CC(=O)OC(c2cccc(C(F)(F)F)c2)C1 (stereo not given)	/	/	4.7	/	/	/
SMILES	Peg3 promoter	TWEAK Fn14 block	HIF-2a inh	TRPM1 prom inh	TROY NFkB inh	LMP1 NFkB inh
c1cn2c(-c3ccc(N4CCOCC4)cc3)cncc2n1	-31.2	-4.4	-39.1	/	9.7	/
COc1ccc(C(=O)CC(=O)C(=O)Nc2ccc(C)cc2Cl)cc1	21.4	51.6*	11.1	12.2	-14.2	6.5
COc1ccc(CC(C)NCC(O)c2ccc(O)c(NC=O)c2)cc1 (stereo not given)	16.4	-40.8	10.6	-3.1	3.0	61.1*!
CCn1c(NCc2cccc(OC)c2OC)nc2ccccc21	-73.6	59.6*	-119.8	-26.0	-52.4	-20.9
CC(=O)Nc1cccc(NC(=O)Cc2ccc3ccccc3c2)c1	-18.7	-8.0	-23.8	8.2	11.2	5.7
Cc1cccc(NC(=O)c2onc3c2CCCC3)c1C	-250.7	-8.7	-230.1	-84.6	-61.0	-17.3
CNC(=O)c1cccc(NC(=O)c2cc(-c3ccccc3)nc3c2cnn3C(C)C)c1	59.1*	47.5	6.4	23.0	17.4	-0.6
CCN(C(=O)CCNC(=O)Cn1cnc2ccccc2c1=O)c1ccccc1F	6.0	4.2	2.4	4.0	-9.2	5.1
COc1cc(/C=C(\C#N)c2nc3ccccc3[nH]2)ccc1Oc1ccc([N+](=O)[O-])cn1	-38.3	-0.2	-75.0	-10.4	52.3*	2.2
Oc1ccc(/C=N/NC(=S)Nc2cccnc2)c(O)c1O	11.8	50.3*	21.3	26.6	-17.0	-3.5
COc1cc2c(cc1NC(=O)C(Cl)Cl)-c1ccc(NC(=O)C(Cl)Cl)cc1C2	95.6*	81.1*	-59.6	74.2*	-35.5	8.2
Cc1ccc(S(=O)(=O)NC2CCSC2=O)cc1C (stereo not given)	-0.2	-6.3	14.6	11.8	-7.0	69.4*
COc1ccc(N(C(=O)c2snc(C(N)=O)c2N)C(C(=O)NCc2ccccc2)c2ccc(O)cc2)cc1 (stereo not given)	-6.5	24.1	12.7	10.2	11.9	-11.5
OC(c1cccc(CN2CCCCC2)c1)c1ncc(-c2cccc3ccccc23)[nH]1 (stereo not given)	7.7	7.5	-16.5	/	15.9	/
COc1cc(CC(NC(C)=O)C(=O)NC2CCN(C(=O)C3CC3)CC2)cc(OC)c1 (stereo not given)	-6.6	12.5	11.4	0.9	55.0*	0.5
O=C1Nc2cc(C(=O)NCCCN3CCOCC3)ccc2S/C1=C/c1cccc(Cl)c1	106.7*	-19.5	-1.7	-8.9	48.6	3.0
Cc1cc(C)nc(Nc2nc(C(N)Cc3ccc(F)cc3)cs2)n1 (stereo not given)	-43.8	-36.6	-6.1	/	0.7	/
CCN(CC)CCNc1ncnc2c1sc1nc(N3CCOCC3)c3c(c12)CCCC3	100.5*	-78.3	7.9	76.9*	-1.1	-12.3
Nc1c(C(=O)O)cnc2c(-c3ccc(Cl)cc3)cnn12	-137.7	67.4*	-118.6	4.5	14.9	-15.7
COc1cccc(/C=N/NC(=O)CSc2nnc(C)n2-c2ccccc2)c1O	33.1	-16.9	1.5	4.9	-41.6	3.5
CCCCCCn1c(C(C)NC(=O)c2ccco2)nc2ccccc21 (stereo not given)	16.3	0.5	13.7	-6.5	8.4	-4.3
COC(=O)c1ccc(COc2cccc3c2CCN(Cc2ccccc2)C3=O)o1	14.7	35.0	9.5	6.5	28.1	3.2
Nc1cc2sc(-c3ccc(C(=O)O)cc3)nc2cc1Cl	-21.1	29.1	-25.2	13.8	-14.8	18.2
